Lassa entry inh = qHTS for Inhibitors of binding or entry into cells for Lassa Virus; Lassa virus pseudotype entry inhibition, cell reporter; AID 540256, 2011; Potency, µM (highest dose often 37.9 µM), hits mostly inhibitors; actives 1.2% (n = 300,000); calls by dose curve; tested in HEK293 cells; note: nearly all actives have a fitted effect of over 50% in size
HCV inh = qHTS Assay for Inhibitors of Hepatitis C Virus (HCV); AID 651820, 2012; Potency, µM (titrated, usually from 41.8 µM), most hits filed as inhibitors; Huh7.5.1 HCVcc-Cre infection, luciferase reporter, 44 h; actives 3.4% (n = 340,000); active = well fitted inhibition curve with a large enough effect; inconclusive = small, poorly fitted or top-dose-only effect, or another doubt; inactive = no such curve, though single readings can be large or run the other way
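Compounds are dispensed onto cells plated 4 h earlier at 1,000 per well, with HCVcc-Cre virus (about 0.5 moi) added next. Following 44 h of culture, luminescent signal is measured for 15 sec after 15 min with substrate at room temperature.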
MARV entry inh = qHTS for inhibitors of binding or entry into cells for Marburg Virus | Potency, µM (titrated, usually from 37.8 µM), actives largely listed as inhibitors | AID 540276, 2011 | Marburg virus pseudotyped entry inhibition, cell reporter | actives 1.8% (n = 300,000); calls by dose curve; tested in HEK293 cells
FMDV antiviral = High Throughput Screening for Foot and Mouth Disease Virus Antivirals | FMDV antiviral cell-based qHTS | Potency, µM (titrated, usually from 57.9 µM), hits mostly inhibitors | actives 1.2% (n = 410,000); calls by dose curve; tested in HEK293T cells; note: read-out not given here; nearly all actives have a fitted effect of over 45% in size
HCMV inh = qHTS Assay for inhibitors of the human cytomegalovirus (HCMV); HFF cells, HCMV-luciferase reporter, 72 h; stronger effect = lower value; activity change, negative = inhibition, % at 57.5 µM; actives 4.5% (n = 410,000); in the data active = activity change below about -60%; inconclusive = no clear call, values can overlap the other calls; inactive = above about -39%
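Steps: HFFs plated, 16 h 37C; compounds added; HCMV-luciferase added to MOI 1 PFU/cell; 72 h 37C; OneGlo reagent, 5 min room temperature; luminescence read, normalized to controls.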
A number is an active result; n = inactive; u = inconclusive; x = no result given. A selection: hits, their analogues and other compounds. The true share with any hit is near 7.9%.

SMILES	Lassa entry inh	HCV inh	MARV entry inh	FMDV antiviral	HCMV inh
Cc1nnc2n(-c3ccccc3)c(=O)c3c4c(sc3n12)C[C@H](C)CC4	x	x	n	x	x
O=C(Nc1ncc2c(n1)-c1ccccc1CC2)C1CC1	u	u	n	n	n
CCN(CC)S(=O)(=O)c1cccc(NC(=O)/C=C/c2cccc([N+](=O)[O-])c2)c1	u	6.3µM	u	18µM	-85
COc1ccccc1C(=O)NCC(=O)N/N=C/c1cc(Br)ccc1OCc1ccccc1	u	10µM	u	u	u
COc1cc(C(=S)N2CCCC2)cc(OC)c1OS(=O)(=O)c1ccc(NC(C)=O)cc1	u	n	n	n	n
C/C(N)=C(/C#N)C(=O)CSc1nc2ccccc2c(=O)n1Cc1ccc(C)cc1	u	n	u	n	u
Cc1cccn2c(=O)c3cc(C(=O)NC(C)c4ccccc4)c(=N)n(CCCn4ccnc4)c3nc12 (stereo unspecified)	u	n	4.5µM	n	-68
O=C1NC(=O)N(Cc2ccco2)C(=O)/C1=C\c1cccn1CCOc1ccc(Cl)cc1	n	n	n	35.5µM	n
COc1cc(C(=S)N2CCCC2)ccc1OS(=O)(=O)c1ccc(NC(C)=O)cc1	16µM	10µM	n	20µM	n
Cc1cccc2cc(CNCCCN3CCCC3=O)c(N3CCN4CCCC4C3)nc12 (stereo unspecified)	x	x	x	n	x
Cc1ccc(NC(=O)/C=C/c2ccc([N+](=O)[O-])s2)c(C)c1	u	u	u	12.6µM	-101.0
Oc1ccc(N=Nc2ccc3c(c2)OCCO3)c2cccnc12	u	u	u	u	-98
N#CC1=C(N)C(C#N)(C#N)[C@H](c2ccoc2)[C@H]2CN(Cc3ccccc3)CC=C12	n	n	6.3µM	u	u
CCOC(=O)c1ccc(NC(=O)CN2C(=O)COc3ccc(Cl)cc32)cc1	n	x	n	n	n
C=CCn1c(SCC(=O)Nc2cc(NC(C)=O)ccc2OC)nnc1-c1ccccn1	u	n	n	n	n
Cc1ccc2nc(-c3ccncc3)c(Nc3ccc(C(C)C)cc3)n2c1	n	x	u	u	n
O=C(C[C@@H]1C=C[C@@H](NC(=O)C2CC2)[C@@H](CO)O1)NCc1ccccc1Cl	x	x	x	n	-62
Cc1nc2c(Cl)cc(Cl)cc2[nH]1	n	u	n	n	-65.5
O=C(COC(=O)c1cccc(S(=O)(=O)N2CCc3ccccc3C2)c1)NCc1ccco1	n	n	n	n	n
Nc1ncnc2occ(-c3ccc(NC(=O)Nc4cc(C(F)(F)F)ccc4F)cc3)c12	15.8µM	x	x	x	x
CCCCCc1ccc(-c2ccc(/C=C/C(=O)O)cc2)nc1	u	n	u	u	u
Cc1cccc(N2CCN(C(=O)c3ccc(Cl)c(S(=O)(=O)NCc4ccco4)c3)CC2)c1C	n	10µM	u	u	n
Cc1ccc(-c2noc(CN(C(=O)COc3cc(C)cc(C)c3C)C(C)C)n2)cc1	n	x	n	n	n
CC(C)Cn1c(N)c(C(=O)COC(=O)[C@H](C)NC(=O)c2ccccc2Cl)c(=O)n(C)c1=O	n	n	n	n	n
CCC(C(=O)NCc1ccc(OC)c(OC)c1)n1nc(C)c2c(C)n(-c3ccc(C)cc3)nc2c1=O (stereo unspecified)	u	x	x	u	-74
SMILES	Lassa entry inh	HCV inh	MARV entry inh	FMDV antiviral	HCMV inh
c1ccc(-c2noc(-c3cccnc3NCc3ccco3)n2)cc1	n	x	n	n	n
Cc1cc(NC(=O)c2cccc(Oc3ccccc3)c2)n[nH]1	x	n	x	n	-71
Cc1ccc(C)c(Nc2ccc3nonc3c2[N+](=O)[O-])c1	x	n	x	n	-87.2
CCCCCNC(=O)c1cc2c(=O)n3ccccc3nc2n1C	u	x	x	n	n
CCNc1ccc(-c2nc(-c3ccccn3)no2)cc1[N+](=O)[O-]	n	x	n	n	-106
CC(=O)OC[C@H]1O[C@H](C#Cc2ccccc2)C=C[C@H]1OC(C)=O	x	x	n	x	x
Cn1c(=O)oc2cc(S(=O)(=O)N3CCC(C(=O)N4CCN(c5ccccc5)CC4)CC3)ccc21	n	n	n	u	u
COc1cc(O)c(CC=C(C)C)c(O)c1C(=O)CCc1ccc(O)cc1	x	0.71µM	x	n	n
CCOC(=O)c1ccc(NC(=O)c2csnn2)cc1	n	x	u	n	n
CN(C)CCCn1c2c3ccccc3ccc2c2oc(=O)c3ccccc3c21	u	u	u	n	-91.8
O=C(NCCn1ccc2ccccc21)c1ccc(S(=O)(=O)N2CCCCC2)cc1	x	u	x	u	-67.3
CCC[C@H]1[C@@H](NC(=O)Nc2ccc(C#N)cc2)CC[C@@]23CCCN2C(=O)CCC[C@@H]13	x	x	x	x	n
Cc1ccc(C(=O)c2c3ccccc3[n+]([O-])n2CCC(=O)O)cc1	x	n	x	n	n
O=C(CSc1nc(C(F)(F)F)cc(=O)[nH]1)N1CCCC1	u	n	n	n	n
O=[N+]([O-])c1cc(F)c2cccnc2c1O	x	n	x	n	n
Cc1[nH]c2c(ccc3ccccc32)c1C1C(CCN)C1(C)C (stereo unspecified)	u	u	25.9µM	u	n
Cc1ccsc1/C=N/N1CCN(c2ccccn2)CC1	n	n	u	n	-71
COc1ccc(-c2nc3ccccc3s2)cc1NC(=O)c1ccc(C#N)cc1F	n	x	n	n	n
Cc1cccc(C(=O)N(Cc2cccs2)C2CCS(=O)(=O)C2)c1 (stereo unspecified)	x	n	x	n	n
O=S(=O)(c1cc(F)ccc1F)N1CCC2(CC1)OCCO2	x	n	x	n	n
CC(=O)O[C@@H]1[C@@H](O)[C@@H](O)[C@H](Oc2c(-c3ccc(O)cc3)oc3c(CC=C(C)C)c(O)cc(O)c3c2=O)O[C@H]1C	x	n	x	u	x
COC(=O)N1C2CC3(C)CC(=O)CC1(C)C3c1ccccc12 (stereo unspecified)	x	x	n	x	x
O=C(O)CCS(=O)(=O)c1nc(-c2cccs2)cc(C(F)(F)F)n1	n	n	n	n	n
c1ccc(-c2n[nH]c3c2CCC3)cc1	n	13µM	u	n	n
O=C(COC(=O)c1cccc(S(=O)(=O)N2CCc3ccccc32)c1)NCc1ccco1	n	n	n	n	-96
SMILES	Lassa entry inh	HCV inh	MARV entry inh	FMDV antiviral	HCMV inh
CCOC(=O)c1c(NC(=O)CS(=O)(=O)c2cn(CC)c3ccccc23)sc2c1CCCC2	n	u	n	n	n
O=C(/C=C/c1ccco1)Oc1cccc2cccnc12	n	u	u	n	-72
COc1ccccc1C1CN(CCNC(=O)c2sccc2Cl)Cc2ccccc2O1 (stereo unspecified)	x	x	x	n	x
COc1ccccc1NC(=O)C(Cc1ccccc1)NS(=O)(=O)c1ccc2c(c1)CCN2C(C)=O (stereo unspecified)	n	x	n	n	n
CCOc1nc(-c2ccc(C)cc2)ccc1-c1noc(-c2ccccc2F)n1	n	x	u	n	n
Cc1c(C(=O)Nc2ccc(F)cc2)oc2ccc(S(=O)(=O)N3CCC4(CC3)OCCO4)cc12	u	4.5µM	5.8µM	22µM	-63
CCOC(=O)c1cccc(NC(=O)CC(c2cc(OC)c(OC)c(OC)c2)N2Cc3ccccc3C2=O)c1 (stereo unspecified)	n	x	x	n	n
O=C(c1cccc(Cl)c1)N1CCC(=O)N([C@H](COCc2ccccc2)Cc2ccccc2)CC1	x	x	x	n	n

From PubChem
